A short description of test [1]: NCI Yeast Anticancer Drug Screen. Data for the rad50 strain (AID 155).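 Further: 0% = growth of vehicle-only cultures of the same strain.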 The settings on record: S. cerevisiae rad50 strain growth inhibition; at 50.0 µM; hits give high values. In a few lines:
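DNA repair mutant yeast, compound exposure, growth read-out; inhibition is taken relative to vehicle.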

A short description of test [2]: NCI Yeast Anticancer Drug Screen. Data for the mec2-1 strain (AID 157). As to conditions: S. cerevisiae mec2-1 strain, at 50.0 µM, hits give high values. Summed up: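 Cells of the genetically defined mec2-1 yeast strain are incubated with test compound. Inhibition of growth is calculated against vehicle-treated controls.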
The nature of test [3]: NCI Yeast Anticancer Drug Screen. Data for the sgs1 mgt1 strain (AID 161).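 Further: 0% = growth of cultures given vehicle only.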 As to conditions: S. cerevisiae sgs1 mgt1 strain, at 50.0 µM, hits give high values. Summed up: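 Mutant yeast exposed to compound; growth scored against vehicle-only wells.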
Test [4] can be described thus: NCI Yeast Anticancer Drug Screen. Data for the cln2 rad14 strain (AID 165).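 Further: 0% = growth equal to vehicle treated cultures.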 As to conditions: S. cerevisiae cln2 rad14 strain, at 50.0 µM, hits give high values. In a few lines: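 The screen exposed genetically defined yeast (cln2 rad14) to test compounds and scored growth inhibition relative to vehicle-treated controls.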
Test [5] can be described thus: NCI Yeast Anticancer Drug Screen. Data for the bub3 strain (AID 167). As to conditions: S. cerevisiae bub3 mutant strain, at 50.0 µM, hits give high values. Summed up:
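In this screen, a yeast mutant lacking normal mitotic checkpoint function is challenged with compound. Relative growth versus vehicle gives the inhibition value.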

Test [6] can be described thus: NCI Yeast Anticancer Drug Screen. Data for the mlh1 rad18 strain (AID 175). The settings on record: S. cerevisiae mlh1 rad18 strain growth inhibition; at 50.0 µM; hits give high values. In a few lines:
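Compound-treated yeast growth, normalised to vehicle controls. Strain bears defined DNA repair mutations.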

This passage reports growth inhibition results from PubChem BioAssay (NCI).

Each structure is given as a SMILES string. This is part of a sample that, as a whole, favours compounds with a hit. Of some 79,000 tested, about 15% had one in any assay. Unmarked numbers belong to inactive results. The source made the active and inactive calls. No stated cut-off is given here; in the data, active means growth inhibition above about 70%; inactive means the rest.

In the case of `C(=C\c1cc(CCc2nc3ccccc3[nH]2)[nH]n1)/c1ccccc1`, the growth inhibition in test [1] was -4.4%; in test [2] it was -16.5%; in test [3], -12.3%; in test [4], 22.6%; in test [5], -4.25%; in test [6], -15.2%.

As for `CCOC(=O)C1=C(C(=O)c2ccc(C)cc2)C(c2ccc([N+](=O)[O-])cc2)C(C(=O)c2ccc(C)cc2)=C(C(=O)OCC)N1`, the growth inhibition in test [1] is -27.3%; in test [2] it was -18.2%; in test [3], -8.9%; in test [4], -12.4%; in test [5], -14.9%; in test [6], -11.7%.

As to `C/C(O)=C(\C=NC(=S)c1ccncc1)C(=O)Nc1ccccc1C`, the growth inhibition is -26.4% in test [1]; -37.6% in test [2]; -4.8% in test [3]; 13.3% in test [4]; -4.5% in test [5]; -26.9% in test [6].

With `CC(C)OC(=O)C1=C(C(=O)OC(C)C)CCCC1`, the growth inhibition was 4.8% in test [1]; 21.6% in test [2]; 4.4% in test [3]; 13.2% in test [4]; 3.1% in test [5]; 13.7% in test [6].

As to `CN(C)c1ccc(/C=N/NC(=S)Nc2cccc3cccnc23)cc1`, the growth inhibition in test [1] was 18.6%; in test [2], -3.05%; in test [3] it was 1.4%; in test [4], 20.3%; in test [5], 20.6%; in test [6], -2.8%.

Take `Cc1nc(N)c(N2CCN(Cc3ccccc3)CC2)c(=O)[nH]1`: the growth inhibition in test [1] was -26.4%; in test [2], 1.85%; in test [3], -33.9%; in test [4] it was 16.8%; in test [5] it was 29.6%; in test [6] it was -25.3%.

For `Cc1cc([N+](=O)[O-])c2ncccc2c1`, the growth inhibition in test [1] was -12.3%; in test [2] it was -7.7%; in test [3] it was -2.7%; in test [4], -33%; in test [5], -15.7%; in test [6], -6.95%.

Regarding `CC(=O)CC(=O)Nc1cccc(C)c1C`, the growth inhibition is -8.1% in test [1]; -15.2% in test [2]; 15.3% in test [3]; -1.7% in test [4]; 9.3% in test [5]; -5.6% in test [6].

With `O=C1C2Nc3ccccc3N=C2OC1c1cccc([N+](=O)[O-])c1` (stereo unspecified), the growth inhibition in test [1] was 16.3%; in test [2], 15.6%; in test [3] it was 22.9%; in test [4] it was 16.9%; in test [5], 20.6%; in test [6], 24.2%.

Consider `CCc1cc2c(c3c1CCCC3=O)CC1(C2)Cc2cc(CC)c3c(c2C1)C(=O)CCC3`, for which the growth inhibition in test [1] was 6.05%; in test [2], -9.9%; in test [3] it was -3.6%; in test [4] it was 5.4%; in test [5] it was 10.7%; in test [6], 4.5%.

For the compound `N#CC(c1ccc(Cl)cc1)c1cccc(C(C#N)c2ccc(Cl)cc2)n1` (stereo unspecified), the growth inhibition in test [1] is 28.9%; in test [2], 13.6%; in test [3] it was 38%; in test [4] it was 32.1%; in test [5] it was 38.4%; in test [6], 25.3%.

`O=c1c(SCc2ccc(Cl)c(Cl)c2)c(SCc2ccc(Cl)c(Cl)c2)cnn1-c1ccccc1`: the growth inhibition in test [1] is -8.5%; in test [2] it was -11.5%; in test [3], -6.05%; in test [4] it was -1.6%; in test [5], -13.4%; in test [6], 15.3%.

Turning to `CC(C)(C)N=C(N)NC#N`, the growth inhibition was 9.6% in test [1]; 9.25% in test [2]; -9.85% in test [3]; 17.1% in test [4]; -4.5% in test [5]; -33.3% in test [6].

Take `CCC(C)C(C(=O)OCCC[N+]1(C)CCCCC1)c1ccccc1` (stereo unspecified): the growth inhibition in test [1] is 49.9%; in test [2] it was -6.75%; in test [3] it was 18.2%; in test [4], -4.4%; in test [5], 5.75%; in test [6], 14%.

For `O=C1OC(c2ccccc2)=CC1Cc1ccccc1` (stereo unspecified), the growth inhibition in test [1] is 34.9%; in test [2], -2.35%; in test [3] it was 1.85%; in test [4] it was 3.4%; in test [5] it was -3%; in test [6], -8%.

As for `CC(=O)c1cc2c(cc1C)C(C)=C(C)C2(C)C`, the growth inhibition in test [1] is -3.1%; in test [2] it was -2.35%; in test [3] it was 1.55%; in test [4] it was -13.4%; in test [5], 0.65%; in test [6] it was -2.9%.

As for `CCOC(=O)c1cnc(C)nc1Nc1ccccc1`, the growth inhibition in test [1] was 5.75%; in test [2], 11.4%; in test [3] it was -0.8%; in test [4], -21.4%; in test [5], 0.9%; in test [6], -23.7%.

Take `Cc1nc2c(Cl)cc(Cl)cc2c(Cl)c1CCCl`: the growth inhibition is 29.9% in test [1]; 30.2% in test [2]; 49.5% in test [3]; 18.9% in test [4]; 39.6% in test [5]; 45.6% in test [6].

Turning to `CCCC(=O)Nc1cc(/C=C/C(=O)N2C[C@H]3C[C@@]34C2=CC(=O)c2[nH]cc(C)c24)n(C)c1`, the growth inhibition in test [1] is 80.2% (active); in test [2], 89.3% (active); in test [3], 83.7% (active); in test [4] it was 81.2% (active); in test [5] it was 58%; in test [6], 84.2% (active).

Take `Nc1ccc2ccccc2c1S(=O)(=O)O`: the growth inhibition in test [1] is 16.1%; in test [2], -6.4%; in test [3], 15%; in test [4], 4.65%; in test [5], -2.4%; in test [6] it was -27%.

`Nc1ncnc2c1[nH]c(=O)n2-c1ccccc1`: the growth inhibition in test [1] is -46.6%; in test [2], -30.5%; in test [3], -16.6%; in test [4], -1.3%; in test [5] it was -17.1%; in test [6], -6.9%.
